Screens: PubChem BioAssay, The Scripps Research Institute Molecular Screening Center
MsrA inh = bovine MsrA enzyme inhibitors, primary screen, biochemical, absorbance, HTS; 360,000 compounds, 0.75% hits; Methionine sulfoxide reductase A (Bos taurus); purified bovine MsrA, absorbance read-out; inhibition, % at 15.5 µM; in the data active = inhibition above about 4.5%;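 note: 0% = vehicle wells with enzyme and 100% = reference inhibitor wells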
rCAG binder = binders of r(CAG) RNA repeats, primary screen, biochemical, fluorescence; r(CAG) RNA repeat, TO-PRO-1 dye displacement fluorescence; inhibition, % at 3 µM; 370,000 compounds, 1.3% hits;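 active = inhibition above the plate cutoff, the mean of all test compounds on that plate plus 3 SD, cut at about 35% in these data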;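 note: 0% = DMSO alone and 100% = 100 µM mitoxantrone as full dye displacement; higher means more dye released from RNA so lower well fluorescence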
sPLA2-III inh = human group III sPLA2 inhibitors, primary screen, biochemical, QFRET, BODIPY PC-A2 liposome substrate | Group 3 secretory phospholipase A2 (Homo sapiens), Q9NZ20 | QFRET BODIPY PC-A2 liposome hydrolysis, fluorescence | inhibition, % at 12.2 µM | 370,000 compounds, 0.56% hits | AID 743126, 2013;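 active = inhibition above mean plus 3 SD of compounds lying within the high and low control bounds, cut at about 19% in these data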;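 note: 0% = median of test compound wells and 100% = no enzyme DMSO wells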
Target sequence (Q9NZ20 whole entry, looked up): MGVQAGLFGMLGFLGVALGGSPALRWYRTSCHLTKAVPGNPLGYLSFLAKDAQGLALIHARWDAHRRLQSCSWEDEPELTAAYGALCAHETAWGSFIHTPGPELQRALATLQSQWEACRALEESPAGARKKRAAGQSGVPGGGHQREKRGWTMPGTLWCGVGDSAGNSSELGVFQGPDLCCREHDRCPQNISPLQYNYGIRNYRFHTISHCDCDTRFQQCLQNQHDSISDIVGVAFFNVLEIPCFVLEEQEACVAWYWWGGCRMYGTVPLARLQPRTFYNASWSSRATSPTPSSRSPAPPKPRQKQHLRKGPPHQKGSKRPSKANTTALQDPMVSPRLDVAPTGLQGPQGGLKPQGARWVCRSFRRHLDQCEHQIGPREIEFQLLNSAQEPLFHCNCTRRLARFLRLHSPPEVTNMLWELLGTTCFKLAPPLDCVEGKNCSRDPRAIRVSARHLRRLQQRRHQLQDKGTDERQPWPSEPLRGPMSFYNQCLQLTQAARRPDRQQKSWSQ
MsrA act = bovine MsrA enzyme activators, primary screen, biochemical, absorbance, HTS | purified bovine MsrA, absorbance read-out | activation, % at 10.6 µM | 360,000 compounds, 0.3% hits; in the data active = activation above about 7.5%;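 note: 0% = vehicle and 100% = reference activator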
rCAG bind conf = small molecules binding CAG repeat RNA – biochemical, fluorescence, confirmation. shares compounds with rCAG binder. r(CAG) RNA repeat, TO-PRO-1 dye displacement fluorescence. inhibition, % at 3 µM. 4,300 compounds, 70% hits. AID 652065, 2013;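 active = inhibition above a per-plate cutoff, the mean inhibition of sample wells plus 3 SD, cut at about 35% in these data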;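 note: loss of TO-PRO-1 fluorescence as compound displaces dye from 1x1 AA loop RNA; 0% = DMSO only wells and 100% = 100 µM mitoxantrone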
dCAG dye counter = displacement of TO-PRO-1 from CAG DNA duplex, counter-screen for rCAG RNA repeat binder project, biochemical, fluorescence, TO-PRO-1 dye, d(CAG) DNA oligo; shares compounds with rCAG binder; d(CAG) DNA oligo TO-PRO-1 dye displacement; inhibition, % at 3 µM; 4,300 compounds, 94% hits; AID 652068, 2013;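 active = inhibition above its plate's cutoff, the mean test-well inhibition plus 3 SD, cut at about 4.8% in these data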;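 note: 0% = DNA dye mix with DMSO and 100% = 100 µM mitoxantrone; hits displace the dye from DNA and so lower well fluorescence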
DNA CAG DR = inhibitors of DNA CAG/GTC TO-PRO-1 complex, dose response, counter-screen for rCAG RNA repeat binder project, biochemical, fluorescence, TO-PRO-1 dye; shares compounds with rCAG binder; DNA CAG/GTC duplex TO-PRO-1 dye displacement fluorescence; IC50, µM; 250 compounds, 20% hits; in the data active = IC50 below about 10 µM
Active calls of the source: *; i = inactive; nt = no result shown. The list is not random: actives were taken first. Their share in the collection is about 2.8%.

SMILES	MsrA inh	rCAG binder	sPLA2-III inh	MsrA act	rCAG bind conf	dCAG dye counter	others
COc1ccc(-c2nsc(SCC(=O)NCC3CCCO3)n2)cc1 (configuration not stated)	-1	-4	2	1	nt	nt
Cc1cccc(OC(=O)Nc2ccc(C(=O)O)c(O)c2)c1	0	2	3	-8	nt	nt
CCCOc1ccc(Cc2nn3c(=O)/c(=C/c4ccco4)sc3nc2=O)cc1	2	30	0	0	nt	nt
Cc1cc(N)n(-c2ccc(Oc3ccccc3)c(S(=O)(=O)O)c2)n1	2	59*	-22	-3	42*	9.7*
CCOc1ccccc1OCC(=O)Nc1cccc(S(=O)(=O)N2CCCCCC2)c1	1	2	-25	-10	nt	nt
O=C1N=c2ccccc2=C1c1sc(=S)n(NC(=O)c2ccccc2)c1O	0	61*	6	4	41*	20*
CCCCCC(=O)Nc1nc(C)c(-c2csc(Nc3cc(Cl)ccc3OC)n2)s1	1	39*	3	-14	27	13*
CCN(c1ccccc1)S(=O)(=O)c1ccc(Cl)c(NC(=O)CSc2ncn[nH]2)c1	1	9	-80	-4	nt	nt
COc1ccccc1-c1cc(-c2ccccc2)nc(SCC(=O)O)c1C#N	1	47*	-21	-1	37*	9.6*
O=C(O)/C(=C\c1cccc(F)c1)c1ccc(S(=O)(=O)N2CCCC2)s1	-1	17	-1	-3	nt	nt
COc1cc(/C=N/Nc2nc3ccccc3[nH]c2=O)ccc1O	1	0	3	-5	nt	nt
Cc1nc(-c2ccc(S(=O)(=O)Nc3ccc(Br)cc3Cl)s2)cs1	1	74*	-62	-1	66*	27*
Cc1[nH]c2ccccc2c1/C=N/NC(=O)c1cccc(S(=O)(=O)Nc2cccc(C(F)(F)F)c2)c1	2	65*	-37	-6	68*	27*
CC1=CC(C)(C)NC(=S)N1c1cccc2cc(S(=O)(=O)O)ccc12	1	43*	-11	-10	87*	58*
O=C(O)c1ccc(Cl)c(S(=O)(=O)N(Cc2ccccc2)c2ccccc2)c1	1	38*	-16	-3	39*	9.6*
O=C(CN1CCN(c2nc(-c3ccccc3)cs2)CC1)Nc1ccc2c(c1)OCO2	0	7	1	-7	nt	nt
CN(C)CCC(=O)C(Cc1ccccc1)c1ccccc1 (configuration not stated)	0	35*	-6	-13	-1	-1
O=C1CS/C(=C\[N+](=O)[O-])N1c1ccc(OC(F)(F)F)cc1	1	49*	-19	-3	5	2
Cc1noc(C)c1S(=O)(=O)N(C)C[C@H]1Oc2c(NC(=O)NC3CCCCC3)cccc2C(=O)N([C@H](C)CO)C[C@@H]1C	-1	-4	-3	-2	nt	nt
Cc1ccc([C@H]2C(C(=O)O)=CC[C@@H](c3ccc(C(C)C)cc3)N2S(=O)(=O)c2ccc(C)cc2)cc1	-1	88*	-50	5	81*	48*
O=C(O)c1ccc(-c2nc(-c3ccccc3)c(-c3ccccc3)[nH]2)cc1	3	36*	-18	-4	36*	6.0*
COCCN=c1scc(-c2cccs2)n1/N=C/c1ccc(O)c(O)c1O	3	48*	42*	-5	62*	30*	DNA CAG DR=9.2*
O=c1cc(CSc2ccc(Cl)cc2)[nH]c2[nH]n(-c3ccccc3)c(=O)c12	3	56*	14	-1	36*	13*
CCCN1C(=O)c2ccc(C(=O)Nc3cc(C)ccc3O)cc2C1=O	2	6	-9	-5	nt	nt
CC1CC(Nc2ccccc2)c2ccccc2N1C(=O)c1ccccc1F (configuration not stated)	-1	-3	6	-2	nt	nt
SMILES	MsrA inh	rCAG binder	sPLA2-III inh	MsrA act	rCAG bind conf	dCAG dye counter	others
O=C(CCN1C(=O)/C(=C/c2ccc(Cl)cc2)SC1=S)Nc1cccc(C(=O)O)c1	0	6	-7	-2	nt	nt
CN(Cc1ccc(F)cc1)C(=O)c1ccc2c(c1)NC(=O)CS2	-2	-1	0	-1	nt	nt
CC(=O)Nc1ccc(-c2cc(C(=O)O)c3ccccc3n2)cc1	3	4	1	-4	nt	nt
O=C(CSc1nnc(SCc2cccc3ccccc23)s1)Nc1ccccc1-c1ccccc1	nt	6	-6	nt	nt	nt
O=C(COC(=O)c1c(F)cccc1Cl)NC1CCCCC1	-1	-14	6	-7	nt	nt
COc1ccc(C2C(C#N)=C(N)Oc3c2c(-c2ccccc2)nn3-c2ccccc2)c(OC)c1OC (configuration not stated)	1	42*	-2	-9	23	10*
COc1ccc(-c2cc(=O)oc3c(C)c(OCc4nn[nH]n4)ccc23)cc1	2	39*	-18	-5	23	5.7*
Cc1c(NS(=O)(=O)c2ccc3c(c2)OCCO3)cccc1-c1nc2cccnc2s1	-1	11	-20	-5	nt	nt
N#Cc1c(-c2ccccc2)nc(SCC(=O)N(c2ccccc2)c2ccccc2)[nH]c1=O	1	73*	-42	-2	82*	41*
COc1ccc(-c2noc(CCCc3ccccc3)n2)cc1OC	0	-1	-5	1	nt	nt
COc1cc(/C=C2/SC(=S)N(CC(=O)O)C2=O)ccc1OC(=O)c1ccco1	3	41*	-7	-5	46*	15*
CC1CCc2nc3ccc(S(=O)(=O)N4CCC(C(=O)NC(C)c5ccccc5)CC4)cc3c(C(=O)O)c2C1 (configuration not stated)	0	38*	-6	-3	45*	14*
O=S(=O)(Nc1ccc(-c2nc3cccnc3s2)cc1)c1cccs1	2	8	-8	-10	nt	nt
O=C(O)/C=C/c1cccc(NS(=O)(=O)c2ccccc2)c1	-1	1	2	-3	nt	nt
CCC(=O)/C=C1/Sc2ccc(OC)cc2N1CCO	4	-4	2	-5	nt	nt
CCc1ccc(C(=O)/C=C/Nc2ccc(S(=O)(=O)Nc3onc(C)c3C)cc2)cc1	0	57*	-21	-10	79*	37*
S=c1[nH]nc(-c2ccco2)n1/N=C/C(Cl)=C/c1ccccc1	2	58*	-2	-2	52*	18*
O=C(CSc1nnnn1-c1cccc2ccccc12)NC(C(=O)O)(c1ccccc1)c1ccccc1	0	46*	-24	-2	36*	10*
